# Assay results taken from the supplement of paper PMC8728848.
# Only a selection was taken, and the strongest signals are over-represented in it overall.
# B1: Gal 3 (Homo sapiens), P17931 (protein)
# chain: MADNFSLHDALSGSGNPNPQGWPGAWGNQPAGAGGYPGASYPGAYPGQAPPGAYPGQAPPGAYHGAPGAYPGAPAPGVYPGPPSGPGAYPSSGQPSAPGAYPATGPYGAPAGPLIVPYNLPLPGGVVPRMLITILGTVKPNANILDFQRGNDVAFHFNPRFNENNRRVIVCNTKLDNNWGREEIQSVFPFESGKPFKIQVLVEPDHFKVAVNDAHLLQYNHRVKKLNEISKLGISGDIDLTSASYTMI
# Assays:
# Assay in all cases: glycan array binding signal (z-score within array); higher = stronger binding
# Conditions in all cases: glycan notation: IUPAC condensed, linker removed; mutation: R186I
# [1] = target: Fuc(a1-2)Gal(b1-3)GalNAc(b1-3)Gal
# How it was run: (§1)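 Arrays were curated from the Consortium for Functional Glycomics database, 3228 in total, and kept only where the protein sequence was available. Binding is expressed as a within-array Z-score. This score was averaged across arrays of the same protein sequence at different concentrations or buffers and across linkers, and negative values can be read as non-binding.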
# [2] = target: Fuc(a1-2)Gal(b1-3)GalNAc(b1-3)Gal(a1-4)Gal(b1-4)Glc
# How it was run: as §1
# [3] = target: Fuc(a1-2)Gal(b1-3)GlcNAc(b1-3)[Fuc(a1-3)[Gal(b1-4)]GlcNAc(b1-6)]Gal(b1-4)Glc
# How it was run: as §1
# [4] = target: Fuc(a1-2)Gal(b1-4)GlcNAc(b1-2)Man(a1-3)[Fuc(a1-2)Gal(b1-4)GlcNAc(b1-2)Man(a1-6)]Man(b1-4)GlcNAc(b1-4)GlcNAc
# How it was run: as §1
# [5] = target: Fuc(a1-2)[Gal(a1-3)]Gal(b1-3)GlcNAc(b1-2)Man(a1-3)[Fuc(a1-2)[Gal(a1-3)]Gal(b1-3)GlcNAc(b1-2)Man(a1-6)]Man(b1-4)GlcNAc(b1-4)GlcNAc
# How it was run: as §1
# [6] = target: Fuc(a1-2)[Gal(a1-3)]Gal(b1-4)GlcNAc(b1-2)Man(a1-3)[Fuc(a1-2)[Gal(a1-3)]Gal(b1-4)GlcNAc(b1-2)Man(a1-6)]Man(b1-4)GlcNAc(b1-4)GlcNAc
# How it was run: as §1
# [7] = target: Fuc(a1-2)[GalNAc(a1-3)]Gal(b1-3)GlcNAc(b1-2)Man(a1-3)[Fuc(a1-2)[GalNAc(a1-3)]Gal(b1-3)GlcNAc(b1-2)Man(a1-6)]Man(b1-4)GlcNAc(b1-4)GlcNAc
# How it was run: as §1
# [8] = target: Fuc(a1-2)[GalNAc(a1-3)]Gal(b1-4)GlcNAc(b1-2)Man(a1-3)[Fuc(a1-2)[GalNAc(a1-3)]Gal(b1-4)GlcNAc(b1-2)Man(a1-6)]Man(b1-4)GlcNAc(b1-4)GlcNAc
# How it was run: as §1
# [9] = target: Fuc(a1-2)[GalNAc(a1-3)]Gal(b1-4)GlcNAc(b1-3)Gal(b1-4)GlcNAc(b1-3)Gal(b1-4)GlcNAc
# How it was run: as §1
# [10] = target: Fuc(a1-3)[Gal3S(b1-4)]GlcNAc
# How it was run: as §1
# [11] = target: Fuc(a1-3)[Gal3S(b1-4)]GlcNAc6S
# How it was run: as §1
# [12] = target: Gal(a1-4)Gal(b1-4)GlcNAc
# How it was run: as §1
# [13] = target: Gal(b1-3)Gal(b1-4)GlcNAc(b1-2)Man(a1-3)[Gal(b1-3)Gal(b1-4)GlcNAc(b1-2)Man(a1-6)]Man(b1-4)GlcNAc(b1-4)GlcNAc
# How it was run: as §1
# [14] = target: Gal(b1-3)GalNAc(a1-3)[Fuc(a1-2)]Gal(b1-4)GlcNAc
# How it was run: as §1
# [15] = target: Gal(b1-3)GlcNAc(b1-3)Gal(b1-4)GlcNAc
# How it was run: as §1
# [16] = target: Gal(b1-3)GlcNAc(b1-3)Gal(b1-4)[Fuc(a1-3)]GlcNAc(b1-6)[Gal(b1-3)GlcNAc(b1-3)]Gal(b1-4)Glc
# How it was run: as §1
# [17] = target: Gal(b1-3)GlcNAc(b1-6)Gal(b1-4)GlcNAc
# How it was run: as §1
# [18] = target: Gal(b1-3)[Fuc(a1-4)]GlcNAc(b1-2)Man(a1-3)[Gal(b1-3)[Fuc(a1-4)]GlcNAc(b1-2)Man(a1-6)]Man(b1-4)GlcNAc(b1-4)GlcNAc
# How it was run: as §1
# [19] = target: Gal(b1-3)[GlcNAc(b1-6)]GalNAc
# How it was run: as §1
# [20] = target: Gal(b1-4)GlcNAc(b1-3)Gal(b1-3)GlcNAc
# How it was run: as §1
# [21] = target: Gal(b1-4)GlcNAc(b1-3)[Gal(b1-4)GlcNAc(b1-6)]Gal(b1-4)GlcNAc
# How it was run: as §1
# [22] = target: Gal3S(b1-4)Glc
# How it was run: as §1
# [23] = target: Gal3S(b1-4)[Fuc(a1-3)]Glc
# How it was run: as §1
# [24] = target: GalNAc(b1-3)Gal(a1-4)Gal(b1-4)GlcNAc(b1-3)Gal(b1-4)Glc
# How it was run: as §1
# [25] = target: Glc(a1-6)Glc(a1-6)Glc
# How it was run: as §1
# [26] = target: GlcNAc(b1-3)Man
# How it was run: as §1
# [27] = target: Man(a1-2)Man(a1-3)[Man(a1-2)Man(a1-6)]Man(a1-6)[Man(a1-2)Man(a1-2)Man(a1-3)]Man
# How it was run: as §1
# [28] = target: Man(a1-6)Man
# How it was run: as §1
# [29] = target: Neu5Ac(a2-3)Gal(b1-4)GlcNAc(b1-2)Man(a1-3)[GlcNAc(b1-2)Man(b1-4)GlcNAc(b1-2)Man(a1-6)]Man(b1-4)GlcNAc(b1-4)GlcNAc
# How it was run: as §1
# [30] = target: Neu5Ac(a2-3)Gal(b1-4)[Fuc(a1-3)]GlcNAc
# How it was run: as §1
binder,measurement,setting,value
B1,glycan array binding signal (z-score),[1],-0.188
same,glycan array binding signal (z-score),[2],-0.055
same,glycan array binding signal (z-score),[3],-0.187
same,glycan array binding signal (z-score),[4],2.01
same,glycan array binding signal (z-score),[5],5.08
same,glycan array binding signal (z-score),[6],10.8
same,glycan array binding signal (z-score),[7],3.39
same,glycan array binding signal (z-score),[8],8.83
same,glycan array binding signal (z-score),[9],-0.113
same,glycan array binding signal (z-score),[10],-0.147
same,glycan array binding signal (z-score),[11],-0.154
same,glycan array binding signal (z-score),[12],-0.127
same,glycan array binding signal (z-score),[13],11.1
same,glycan array binding signal (z-score),[14],-0.146
same,glycan array binding signal (z-score),[15],-0.166
same,glycan array binding signal (z-score),[16],-0.002
same,glycan array binding signal (z-score),[17],-0.173
same,glycan array binding signal (z-score),[18],-0.173
same,glycan array binding signal (z-score),[19],-0.128
same,glycan array binding signal (z-score),[20],0.065
same,glycan array binding signal (z-score),[21],0.077
same,glycan array binding signal (z-score),[22],-0.189
same,glycan array binding signal (z-score),[23],-0.171
same,glycan array binding signal (z-score),[24],2.69
same,glycan array binding signal (z-score),[25],-0.021
same,glycan array binding signal (z-score),[26],-0.189
same,glycan array binding signal (z-score),[27],-0.075
same,glycan array binding signal (z-score),[28],-0.185
same,glycan array binding signal (z-score),[29],-0.073
same,glycan array binding signal (z-score),[30],-0.164
